Data published in paper PMC7862700, “An all-to-all approach to the identification of sequence-specific readers for epigenetic DNA modifications on cytosine”.

Columns and labels:
Experiment in all cases: DAPPL (digital affinity profiling via proximity ligation, sequencing); 10 mM Tris-HCl pH 7.5, 50 mM NaCl, 1 mM DTT, 4% glycerol, room temperature, 30 min; GST-TFs on glutathione beads, 16-mer random dsDNA library, 0.1% formaldehyde crosslink after washing; high values mean tight binding
FEV = target: T1, FEV (Homo sapiens, UniProt Q99581 1-238); details: protein: recombinant; tags: N-terminal GST; dsDNA, one strand shown
T1 sequence: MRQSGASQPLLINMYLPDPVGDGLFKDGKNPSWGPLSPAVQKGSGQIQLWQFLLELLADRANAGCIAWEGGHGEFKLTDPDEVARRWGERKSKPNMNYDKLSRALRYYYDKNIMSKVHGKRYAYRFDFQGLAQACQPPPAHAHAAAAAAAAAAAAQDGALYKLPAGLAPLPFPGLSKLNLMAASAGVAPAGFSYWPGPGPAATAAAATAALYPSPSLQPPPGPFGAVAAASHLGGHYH
Procedure, shortened: (§1)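 Sequencing on an Illumina NextSeq500 followed washing, crosslinking with 0.1% formaldehyde, proximity ligation (BsaI/T4 ligase, 1 h, 37 °C) and PCR amplification of pools that had been incubated for 30 min at room temperature with 200 nmole of a random double-stranded 16-mer DNA library in Tris/NaCl/DTT/glycerol buffer. Each pool held DNA-barcoded human transcription factors, expressed in yeast as GST fusions and captured on glutathione beads, plus a tag-only sample. Binding signal is a hexamer's read frequency for a factor divided by its frequency in the tag-only sample.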

ETV5 = ETV5 (Homo sapiens, UniProt P41161 1-510); details: protein: recombinant; tags: N-terminal GST; dsDNA, one strand shown
Procedure, shortened: as §1

HSF1 = HSF1 (Homo sapiens, UniProt Q00613 1-529); details: protein: recombinant; tags: N-terminal GST; chain copies: 3; dsDNA, one strand shown
Procedure, shortened: as §1

ELF4 = ELF4 (Homo sapiens, UniProt Q99607 1-663); details: protein: recombinant; tags: N-terminal GST; dsDNA, one strand shown
Procedure, shortened: as §1

ELK4 = target: T2, ELK4 (Homo sapiens, UniProt P28324-2 1-405); details: protein: recombinant; tags: N-terminal GST; dsDNA, one strand shown
T2 sequence: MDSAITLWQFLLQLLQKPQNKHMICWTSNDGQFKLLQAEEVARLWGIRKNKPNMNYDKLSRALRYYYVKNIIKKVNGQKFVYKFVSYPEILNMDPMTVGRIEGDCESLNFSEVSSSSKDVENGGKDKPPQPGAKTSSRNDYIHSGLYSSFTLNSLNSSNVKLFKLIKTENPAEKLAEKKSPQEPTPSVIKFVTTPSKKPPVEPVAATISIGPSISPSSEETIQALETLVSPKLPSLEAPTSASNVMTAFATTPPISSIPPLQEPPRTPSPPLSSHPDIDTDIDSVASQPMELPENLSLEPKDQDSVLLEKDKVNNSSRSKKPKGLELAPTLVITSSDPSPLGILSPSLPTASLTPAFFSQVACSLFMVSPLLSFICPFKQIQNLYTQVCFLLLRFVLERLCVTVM
Procedure, shortened: as §1

ETV2 = target: T3, ETV2 (Homo sapiens, UniProt O00321 1-342); details: protein: recombinant; tags: N-terminal GST; dsDNA, one strand shown
T3 sequence: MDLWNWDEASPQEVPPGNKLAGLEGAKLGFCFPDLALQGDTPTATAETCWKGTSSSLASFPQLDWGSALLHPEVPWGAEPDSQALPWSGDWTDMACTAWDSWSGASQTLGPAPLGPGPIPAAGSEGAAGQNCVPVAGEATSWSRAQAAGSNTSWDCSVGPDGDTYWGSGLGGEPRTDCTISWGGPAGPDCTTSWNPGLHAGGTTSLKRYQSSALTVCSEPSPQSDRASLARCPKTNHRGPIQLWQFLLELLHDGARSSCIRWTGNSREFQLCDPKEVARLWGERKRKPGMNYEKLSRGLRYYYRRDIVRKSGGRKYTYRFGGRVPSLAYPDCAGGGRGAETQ
Procedure, shortened: as §1

ELF3 = target: T4, ELF3 (Homo sapiens, UniProt P78545 1-371); details: protein: recombinant; tags: N-terminal GST; dsDNA, one strand shown
T4 sequence: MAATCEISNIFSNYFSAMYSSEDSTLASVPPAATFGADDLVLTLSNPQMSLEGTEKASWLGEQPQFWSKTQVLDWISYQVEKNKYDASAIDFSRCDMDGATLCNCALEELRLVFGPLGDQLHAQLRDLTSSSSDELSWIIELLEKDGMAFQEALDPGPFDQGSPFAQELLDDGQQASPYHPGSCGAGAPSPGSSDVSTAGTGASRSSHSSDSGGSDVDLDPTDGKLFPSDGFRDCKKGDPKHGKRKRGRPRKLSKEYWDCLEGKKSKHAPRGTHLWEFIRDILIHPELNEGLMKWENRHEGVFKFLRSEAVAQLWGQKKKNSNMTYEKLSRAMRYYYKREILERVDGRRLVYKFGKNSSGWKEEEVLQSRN
Procedure, shortened: as §1

ETV1 = ETV1 (Homo sapiens, UniProt P50549 1-477); details: protein: recombinant; tags: N-terminal GST; dsDNA, one strand shown
Procedure, shortened: as §1

ERF = target: T5, ERF (Homo sapiens, UniProt P50548 1-548); details: protein: recombinant; tags: N-terminal GST; dsDNA, one strand shown
T5 sequence: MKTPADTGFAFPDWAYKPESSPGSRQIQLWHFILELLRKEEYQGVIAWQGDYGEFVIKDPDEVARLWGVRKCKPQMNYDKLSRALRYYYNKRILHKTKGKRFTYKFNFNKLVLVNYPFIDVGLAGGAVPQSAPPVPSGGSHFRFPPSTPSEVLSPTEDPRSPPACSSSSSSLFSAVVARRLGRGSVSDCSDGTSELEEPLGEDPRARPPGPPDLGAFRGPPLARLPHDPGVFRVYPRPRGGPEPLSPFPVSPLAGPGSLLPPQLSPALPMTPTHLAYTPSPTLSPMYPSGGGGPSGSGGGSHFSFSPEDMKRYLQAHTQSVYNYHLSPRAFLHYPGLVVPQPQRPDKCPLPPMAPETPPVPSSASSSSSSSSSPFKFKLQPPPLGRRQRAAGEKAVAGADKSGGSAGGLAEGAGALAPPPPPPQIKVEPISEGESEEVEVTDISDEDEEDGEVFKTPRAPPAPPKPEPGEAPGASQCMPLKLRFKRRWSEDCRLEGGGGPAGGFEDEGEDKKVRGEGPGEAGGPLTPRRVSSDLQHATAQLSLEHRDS
Procedure, shortened: as §1

ETV3L = target: T6, ETV3L (Homo sapiens, UniProt Q6ZN32 1-361); details: protein: recombinant; tags: N-terminal GST; dsDNA, one strand shown
T6 sequence: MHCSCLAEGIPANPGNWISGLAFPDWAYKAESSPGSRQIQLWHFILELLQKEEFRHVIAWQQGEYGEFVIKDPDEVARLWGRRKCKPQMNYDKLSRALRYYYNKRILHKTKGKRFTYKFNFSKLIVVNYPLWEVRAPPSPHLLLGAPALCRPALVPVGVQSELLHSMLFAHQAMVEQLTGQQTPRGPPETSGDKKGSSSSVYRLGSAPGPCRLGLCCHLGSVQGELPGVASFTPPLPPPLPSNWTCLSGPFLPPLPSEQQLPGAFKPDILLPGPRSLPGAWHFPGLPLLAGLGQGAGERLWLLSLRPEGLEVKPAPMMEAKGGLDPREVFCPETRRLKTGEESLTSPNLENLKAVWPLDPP
Procedure, shortened: as §1

ETS2 = target: T7, ETS2 (Homo sapiens, UniProt P15036 1-469); details: protein: recombinant; tags: N-terminal GST; dsDNA, one strand shown
T7 sequence: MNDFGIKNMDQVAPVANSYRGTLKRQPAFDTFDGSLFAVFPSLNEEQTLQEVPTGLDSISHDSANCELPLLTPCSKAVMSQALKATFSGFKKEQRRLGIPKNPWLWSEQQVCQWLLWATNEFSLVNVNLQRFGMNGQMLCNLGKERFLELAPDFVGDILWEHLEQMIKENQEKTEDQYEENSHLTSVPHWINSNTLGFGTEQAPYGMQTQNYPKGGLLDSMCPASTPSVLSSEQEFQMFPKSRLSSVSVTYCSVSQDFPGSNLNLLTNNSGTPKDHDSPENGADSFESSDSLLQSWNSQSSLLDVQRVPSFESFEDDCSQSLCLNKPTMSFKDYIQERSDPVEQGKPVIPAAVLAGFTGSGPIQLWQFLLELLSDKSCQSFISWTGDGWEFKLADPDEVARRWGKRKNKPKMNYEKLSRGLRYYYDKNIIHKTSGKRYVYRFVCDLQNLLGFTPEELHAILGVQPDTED
Procedure, shortened: as §1

SPDEF = target: T8, SPDEF (Homo sapiens, UniProt O95238 1-335); details: protein: recombinant; tags: N-terminal GST; dsDNA, one strand shown
T8 sequence: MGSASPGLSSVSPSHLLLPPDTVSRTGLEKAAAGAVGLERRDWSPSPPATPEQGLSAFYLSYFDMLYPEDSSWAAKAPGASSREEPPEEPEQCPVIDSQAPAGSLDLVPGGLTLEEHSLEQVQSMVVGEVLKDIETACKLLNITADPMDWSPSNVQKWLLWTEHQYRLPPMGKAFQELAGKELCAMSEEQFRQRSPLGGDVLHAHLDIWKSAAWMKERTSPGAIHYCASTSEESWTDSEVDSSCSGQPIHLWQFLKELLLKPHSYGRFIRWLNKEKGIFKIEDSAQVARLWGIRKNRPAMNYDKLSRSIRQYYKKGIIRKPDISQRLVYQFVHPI
Procedure, shortened: as §1

ETV7 = target: T9, ETV7 (Homo sapiens, UniProt Q9Y603 1-341); details: protein: recombinant; tags: N-terminal GST; dsDNA, one strand shown
T9 sequence: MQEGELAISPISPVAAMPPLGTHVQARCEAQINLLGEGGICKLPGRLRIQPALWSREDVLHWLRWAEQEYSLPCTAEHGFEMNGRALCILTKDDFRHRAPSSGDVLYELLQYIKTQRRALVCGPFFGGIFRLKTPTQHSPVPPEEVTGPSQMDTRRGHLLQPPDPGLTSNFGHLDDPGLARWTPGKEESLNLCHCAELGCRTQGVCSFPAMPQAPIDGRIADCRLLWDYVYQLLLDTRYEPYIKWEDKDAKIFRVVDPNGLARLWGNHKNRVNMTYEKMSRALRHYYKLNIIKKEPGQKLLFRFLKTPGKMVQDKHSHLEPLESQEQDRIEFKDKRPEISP
Procedure, shortened: as §1

ELF5 = target: T10, ELF5 (Homo sapiens, UniProt Q9UKW6-2 1-255); details: protein: recombinant; tags: N-terminal GST; dsDNA, one strand shown
T10 sequence: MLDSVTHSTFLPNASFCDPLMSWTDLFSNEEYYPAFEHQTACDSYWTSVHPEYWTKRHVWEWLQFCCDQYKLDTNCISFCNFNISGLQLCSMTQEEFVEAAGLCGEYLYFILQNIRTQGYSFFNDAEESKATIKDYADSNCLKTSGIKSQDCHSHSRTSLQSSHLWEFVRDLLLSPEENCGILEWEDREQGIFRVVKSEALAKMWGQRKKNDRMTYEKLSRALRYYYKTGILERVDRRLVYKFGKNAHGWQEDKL
Procedure, shortened: as §1

ETV3 = target: T11, ETV3 (Homo sapiens, UniProt P41162-2 1-143); details: protein: recombinant; tags: N-terminal GST; dsDNA, one strand shown
T11 sequence: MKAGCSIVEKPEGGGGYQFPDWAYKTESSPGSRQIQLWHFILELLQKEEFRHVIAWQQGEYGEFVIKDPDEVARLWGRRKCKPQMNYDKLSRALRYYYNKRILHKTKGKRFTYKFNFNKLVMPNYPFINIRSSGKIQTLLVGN
Procedure, shortened: as §1

ETV6 = ETV6 (Homo sapiens, UniProt P41212 1-452); details: protein: recombinant; tags: N-terminal GST; dsDNA, one strand shown
Procedure, shortened: as §1

CRX = CRX (Homo sapiens, UniProt O43186 1-299); details: protein: recombinant; tags: N-terminal GST; dsDNA, one strand shown
Procedure, shortened: as §1

HSF1, sequence (Q00613 whole entry): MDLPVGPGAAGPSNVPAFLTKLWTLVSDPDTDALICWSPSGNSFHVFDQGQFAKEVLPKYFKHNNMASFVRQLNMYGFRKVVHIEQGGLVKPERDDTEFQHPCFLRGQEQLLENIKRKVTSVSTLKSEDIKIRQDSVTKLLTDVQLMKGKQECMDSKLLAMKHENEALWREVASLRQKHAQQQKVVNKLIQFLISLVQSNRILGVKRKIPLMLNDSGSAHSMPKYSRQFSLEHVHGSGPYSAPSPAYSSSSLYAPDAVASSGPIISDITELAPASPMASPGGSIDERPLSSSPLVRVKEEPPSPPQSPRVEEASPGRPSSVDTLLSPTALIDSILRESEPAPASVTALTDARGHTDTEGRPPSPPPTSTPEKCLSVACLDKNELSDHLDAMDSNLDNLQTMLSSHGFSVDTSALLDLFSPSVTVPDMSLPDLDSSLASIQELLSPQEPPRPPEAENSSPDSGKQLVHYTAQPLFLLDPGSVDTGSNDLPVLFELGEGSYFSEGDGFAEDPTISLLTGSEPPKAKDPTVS
ETV1, sequence (P50549 whole entry): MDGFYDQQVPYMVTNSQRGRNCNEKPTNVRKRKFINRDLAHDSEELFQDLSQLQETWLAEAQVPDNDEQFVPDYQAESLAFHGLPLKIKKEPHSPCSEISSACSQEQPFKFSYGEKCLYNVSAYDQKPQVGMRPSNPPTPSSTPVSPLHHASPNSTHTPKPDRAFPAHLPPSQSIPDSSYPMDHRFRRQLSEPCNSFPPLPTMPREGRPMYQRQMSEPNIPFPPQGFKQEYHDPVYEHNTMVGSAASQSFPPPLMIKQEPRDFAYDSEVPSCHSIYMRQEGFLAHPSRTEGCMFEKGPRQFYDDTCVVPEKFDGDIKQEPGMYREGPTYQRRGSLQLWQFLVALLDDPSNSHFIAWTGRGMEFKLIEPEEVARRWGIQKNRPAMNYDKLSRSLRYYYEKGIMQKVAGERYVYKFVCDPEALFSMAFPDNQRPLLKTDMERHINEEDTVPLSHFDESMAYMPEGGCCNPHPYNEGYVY
ELF4, sequence (Q99607 whole entry): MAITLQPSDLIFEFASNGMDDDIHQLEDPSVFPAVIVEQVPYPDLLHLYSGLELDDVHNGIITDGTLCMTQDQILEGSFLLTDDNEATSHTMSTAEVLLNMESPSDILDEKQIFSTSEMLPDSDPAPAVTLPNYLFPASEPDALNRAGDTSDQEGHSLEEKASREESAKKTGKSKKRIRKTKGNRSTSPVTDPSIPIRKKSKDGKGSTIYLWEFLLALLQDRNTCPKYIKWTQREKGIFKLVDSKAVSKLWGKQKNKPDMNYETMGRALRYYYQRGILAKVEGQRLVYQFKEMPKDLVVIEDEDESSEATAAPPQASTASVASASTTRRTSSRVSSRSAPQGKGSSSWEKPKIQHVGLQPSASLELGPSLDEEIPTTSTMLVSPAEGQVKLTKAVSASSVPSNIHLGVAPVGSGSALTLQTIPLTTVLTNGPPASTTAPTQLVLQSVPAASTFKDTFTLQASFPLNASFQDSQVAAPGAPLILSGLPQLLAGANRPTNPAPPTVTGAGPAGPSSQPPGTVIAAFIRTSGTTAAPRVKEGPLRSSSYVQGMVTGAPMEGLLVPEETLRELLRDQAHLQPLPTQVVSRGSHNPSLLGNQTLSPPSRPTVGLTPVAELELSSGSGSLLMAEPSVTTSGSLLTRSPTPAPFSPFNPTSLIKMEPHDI
ETV6, sequence (P41212 whole entry): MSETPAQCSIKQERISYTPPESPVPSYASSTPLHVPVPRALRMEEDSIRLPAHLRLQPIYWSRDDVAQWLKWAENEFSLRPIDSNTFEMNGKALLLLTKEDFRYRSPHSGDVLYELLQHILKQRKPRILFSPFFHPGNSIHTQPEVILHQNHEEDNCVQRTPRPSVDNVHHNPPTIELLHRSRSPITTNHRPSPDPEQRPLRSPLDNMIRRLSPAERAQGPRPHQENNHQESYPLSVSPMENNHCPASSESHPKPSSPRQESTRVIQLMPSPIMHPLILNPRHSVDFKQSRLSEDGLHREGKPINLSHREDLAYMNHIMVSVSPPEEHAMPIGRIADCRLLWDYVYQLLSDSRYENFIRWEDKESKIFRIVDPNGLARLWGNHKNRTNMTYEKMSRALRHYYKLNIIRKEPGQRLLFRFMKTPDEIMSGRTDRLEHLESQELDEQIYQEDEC
ETV5, sequence (P41161 whole entry): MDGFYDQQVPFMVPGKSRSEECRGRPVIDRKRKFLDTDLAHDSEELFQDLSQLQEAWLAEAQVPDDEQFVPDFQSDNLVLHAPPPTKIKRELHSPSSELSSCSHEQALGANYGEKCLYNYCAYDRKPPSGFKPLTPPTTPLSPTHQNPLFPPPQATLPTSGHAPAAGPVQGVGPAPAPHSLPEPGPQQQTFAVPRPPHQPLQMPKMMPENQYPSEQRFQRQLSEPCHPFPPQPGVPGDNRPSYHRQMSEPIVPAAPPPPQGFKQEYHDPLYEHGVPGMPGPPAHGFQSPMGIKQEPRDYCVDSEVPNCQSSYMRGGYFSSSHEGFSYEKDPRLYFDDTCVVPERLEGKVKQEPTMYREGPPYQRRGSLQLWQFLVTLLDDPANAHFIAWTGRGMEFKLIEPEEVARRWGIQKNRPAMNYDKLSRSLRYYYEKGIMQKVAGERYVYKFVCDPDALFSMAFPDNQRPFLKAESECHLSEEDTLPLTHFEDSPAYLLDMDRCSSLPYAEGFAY
CRX, sequence (O43186 whole entry): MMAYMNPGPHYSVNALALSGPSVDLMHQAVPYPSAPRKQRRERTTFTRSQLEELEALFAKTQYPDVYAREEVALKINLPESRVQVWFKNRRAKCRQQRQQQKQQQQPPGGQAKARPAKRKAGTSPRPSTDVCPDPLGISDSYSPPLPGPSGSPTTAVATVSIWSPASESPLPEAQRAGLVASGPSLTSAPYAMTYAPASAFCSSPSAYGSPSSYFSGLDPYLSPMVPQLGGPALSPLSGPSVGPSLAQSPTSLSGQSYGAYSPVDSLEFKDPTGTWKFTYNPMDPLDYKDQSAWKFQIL

Sequence | binding signal (FEV) | binding signal (ETV5) | binding signal (HSF1) | binding signal (ELF4) | binding signal (ELK4) | binding signal (ETV2) | binding signal (ELF3) | binding signal (ETV1) | binding signal (ERF) | binding signal (ETV3L) | binding signal (ETS2) | binding signal (SPDEF) | binding signal (ETV7) | binding signal (ELF5) | binding signal (ETV3) | binding signal (ETV6) | binding signal (CRX)
CGTTCA | 1.25 fold enrichment (6-mer frequency, TF over GST control) | 1.16 fold enrichment (6-mer frequency, TF over GST control) | 1.03 fold enrichment (6-mer frequency, TF over GST control) | 1.17 fold enrichment (6-mer frequency, TF over GST control) | 1.14 fold enrichment (6-mer frequency, TF over GST control) | 1.19 fold enrichment (6-mer frequency, TF over GST control) | 1.13 fold enrichment (6-mer frequency, TF over GST control) | 1.18 fold enrichment (6-mer frequency, TF over GST control) | 1.2 fold enrichment (6-mer frequency, TF over GST control) | 1.25 fold enrichment (6-mer frequency, TF over GST control) | 1.12 fold enrichment (6-mer frequency, TF over GST control) | 1.14 fold enrichment (6-mer frequency, TF over GST control) | 1.07 fold enrichment (6-mer frequency, TF over GST control) | 1.08 fold enrichment (6-mer frequency, TF over GST control) | 1.12 fold enrichment (6-mer frequency, TF over GST control) | 1.19 fold enrichment (6-mer frequency, TF over GST control) | 
CAGATT | 1 fold enrichment (6-mer frequency, TF over GST control) | 1 fold enrichment (6-mer frequency, TF over GST control) | 1.75 fold enrichment (6-mer frequency, TF over GST control) | 1.06 fold enrichment (6-mer frequency, TF over GST control) | 1.01 fold enrichment (6-mer frequency, TF over GST control) | 1.02 fold enrichment (6-mer frequency, TF over GST control) | 1.06 fold enrichment (6-mer frequency, TF over GST control) | 1.03 fold enrichment (6-mer frequency, TF over GST control) |  |  | 1.02 fold enrichment (6-mer frequency, TF over GST control) |  |  |  | 1.03 fold enrichment (6-mer frequency, TF over GST control) | 1.02 fold enrichment (6-mer frequency, TF over GST control) | 2.1 fold enrichment (6-mer frequency, TF over GST control)
